In PubChem BioAssay AID2680 (National Center for Advancing Translational Sciences (NCATS), 2010) one finds Potency data, which are given here for seven compounds.

The list shows a part of the results. Where a call stands in place of a potency, no number is given. Inconclusive results are not listed. Calls of active or inactive are those of the source. Calls come from the whole dose curve; as a rule, active = well fitted inhibition curve with a large enough effect; inconclusive = small, poorly fitted or top-dose-only effect; inactive = no such curve, though single readings can be large or run the other way.

Sequence of Glutathione-independent formaldehyde dehydrogenase (Pseudomonas putida) (P46154 whole entry, looked up): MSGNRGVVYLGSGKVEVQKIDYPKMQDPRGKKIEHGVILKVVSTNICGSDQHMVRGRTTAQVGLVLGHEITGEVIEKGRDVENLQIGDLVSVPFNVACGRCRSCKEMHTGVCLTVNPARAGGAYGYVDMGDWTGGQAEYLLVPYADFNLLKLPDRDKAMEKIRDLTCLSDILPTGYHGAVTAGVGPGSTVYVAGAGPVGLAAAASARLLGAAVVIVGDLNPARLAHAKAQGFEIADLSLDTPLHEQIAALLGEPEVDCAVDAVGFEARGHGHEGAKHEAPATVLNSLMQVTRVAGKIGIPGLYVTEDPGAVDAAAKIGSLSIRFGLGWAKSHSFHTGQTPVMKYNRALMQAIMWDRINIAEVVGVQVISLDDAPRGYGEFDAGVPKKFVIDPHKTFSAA

This assay addresses Glutathione-independent formaldehyde dehydrogenase (Pseudomonas putida) (UniProt P46154). Kind of assay: Counterscreen for JMJD2E Inhibitors: qHTS Assay for Inhibitors of Formaldehyde Dehydrogenase (FDH). Conditions: FDH enzyme assay, NADH fluorescence kinetic; series mostly up to 56.7 µM. The method, then: This assay is a counterscreen for a related assay for inhibitors of JMJD2E. See AID 2147 for details. The JMJD2E assay utilized an FDH-coupled protocol. To screen for false positive results in the primary assay due to inhibition of the formaldehyde dehydrogenase coupled enzyme, an FDH-only assay was run using FDH as the enzyme (0.000025 U/uL final concentration) and 10 uM formaldehyde and 0.25 mM NAD+ as the substrate, and following the same fluidic protocol as described in AID 2147 for the coupled HTS assay. Actives in this assay are likely false positives of the primary HTS.
Assay is initiated by dispensing 3 uL of enzyme solution (4/3x final concentration) into a 1,536-well assay plate using a nanoliter solenoid-based dispenser (Beckman-Coulter, Fullerton, CA). After pintool transfer of compound solution, the assay plate is incubated at room temperature for 10 minutes, followed by a 1 uL addition of 4x substrate solution to initiate the reaction (final assay volume of 4 uL). The plate is then manually transferred into the ViewLux reader for kinetic measurements.
A general note: A counterscreen serves to expose hits that act by an unwanted route or on another target.
Regarding `Cc1ccc(N2C(=O)CC(Sc3ncn[nH]3)C2=O)cc1` (configuration not stated), the Potency was 316 nM (active).

With `Oc1ccc(/C=C/c2c(F)cccc2F)c2cccnc12`, the Potency entry was “inactive”.

For `Oc1cccc2cc(-c3ccncc3)cnc12`, the Potency entry is “inactive”.

Regarding `Oc1c(CN2CCCC2)cc(COCc2ccccc2)c2cccnc12`, the Potency entry is “inactive”.

Consider `COc1ccc(Cl)cc1CSc1ncn[nH]1`, for which the Potency is 316 nM (active).

With `Nc1ccc(Nc2cc(O)c3ncccc3c2)cc1`, the Potency entry is “inactive”.

`O=C1CC(Sc2ncn[nH]2)C(=O)N1c1ccccc1` (configuration not stated): the Potency was 316 nM (active).
